Experimental data taken from the supplement of paper PMC10849652.
Of roughly 7,900 targets only a part is listed; those with a hit were picked by preference. About 0.6% of all pairs of compound and target were hits.

Legend:
Assay in all cases: log2 fold change, soluble protein after heating vs DMSO (PISA); higher = thermal stabilisation; K562 cells, 10 uM, 30 min; active = over 0.2 and 3.5 SD of the protein, either way, in both replicates (recomputed)
[1] = compound: C1=CC=C(C=C1)[C@H](COC2=CC3=C(C=C2)NC(=O)N3)NC(=O)C4=CC=CN(C4=O)CC5=CC(=C(C=C5)F)F
In short: (§1)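 Soluble protein was defined as the supernatant after 21,000xg for 90 min. It came from K562 cells at 2×10^6 cells/mL given 10 μM compound for 30 min, heated in aliquots for 3 min across 48°C-58°C, pooled, and extracted in PBS with 0.5% NP-40 at 4°C, and was quantified by TMTpro 16plex LC-MS/MS with equalised channel sums. Thermal stability against control samples, from duplicates, is reported as log2 fold change.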

[2] = compound: CC1=C(SC2=C1C(=N[C@H](C3=NN=C(N32)C)CC(=O)N)C4=CC=C(C=C4)Cl)C
In short: as §1

[3] = compound: CC1=C2C(=CC=C1)N=C(N(C2=O)C3=CC=CC=C3C)CN4C=NC5=C(N=CN=C54)N
In short: as §1

[4] = compound: Cc1sc2c(c1C)C(c1ccc(Cl)cc1)=N[C@@H](CC(=O)OC(C)(C)C)c1nnc(C)n1-2
In short: as §1

[5] = compound: c1ccc([C@@H]2C[C@H]2NC2CCNCC2)cc1
In short: as §1

Measured: log2 fold change

SYF2 (UniProt O95926)
inactive: [1] 0.032 | [2] 0.029 | [3] -0.077 | [4] 0.145 | [5] 0.065

ST6GAL1 (UniProt P15907)
Chain of UniProt P15907 (P15907 whole entry, looked up): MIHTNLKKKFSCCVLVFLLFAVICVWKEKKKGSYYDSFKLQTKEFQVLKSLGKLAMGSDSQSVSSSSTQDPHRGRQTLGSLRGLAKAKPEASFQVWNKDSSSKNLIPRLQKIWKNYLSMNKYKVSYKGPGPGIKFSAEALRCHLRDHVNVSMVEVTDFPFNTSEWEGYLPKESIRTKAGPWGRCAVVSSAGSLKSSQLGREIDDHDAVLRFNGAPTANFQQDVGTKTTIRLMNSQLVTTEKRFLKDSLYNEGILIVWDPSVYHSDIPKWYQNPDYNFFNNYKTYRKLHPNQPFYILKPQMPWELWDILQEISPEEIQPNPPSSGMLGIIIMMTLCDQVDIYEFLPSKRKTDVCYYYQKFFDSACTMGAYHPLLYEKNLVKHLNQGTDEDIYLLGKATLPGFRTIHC
inactive: [1] 0.017 | [2] 0.012 | [3] 0.033 | [4] -0.018 | [5] -0.006

SNX1 (UniProt Q13596)
inactive: [1] -0.019 | [2] 0.029 | [3] 0.038 | [4] -0.003 | [5] -0.07

TATDN2 (UniProt Q93075)
inactive: [1] -0.044 | [2] -0.067 | [3] -0.037 | [4] 0.069 | [5] 0.071

SRSF2 (UniProt Q01130)
inactive: [1] 0.008 | [2] -0.047 | [3] -0.052 | [4] 0.061 | [5] 0.143

SYK (UniProt P43405)
inactive: [1] 0.21 | [2] -0.221 | [3] -0.041 | [4] 0.132 | [5] -0.105

SUMO1 (UniProt P63165)
inactive: [1] -0.004 | [2] -0.097 | [3] -0.048 | [4] 0.231 | [5] 0.152

TIAL1 isoform 2 (UniProt Q01085)
inactive: [1] -0.023 | [2] 0.049 | [3] 0.015 | [4] 0.043 | [5] -0.024

SLC9A6 isoform 2 (UniProt Q92581)
inactive: [1] -0.007 | [2] 0.066 | [3] 0.068 | [4] -0.014 | [5] 0.047

SUCLA2 (UniProt Q9P2R7)
Chain of UniProt Q9P2R7 (Q9P2R7 whole entry, looked up): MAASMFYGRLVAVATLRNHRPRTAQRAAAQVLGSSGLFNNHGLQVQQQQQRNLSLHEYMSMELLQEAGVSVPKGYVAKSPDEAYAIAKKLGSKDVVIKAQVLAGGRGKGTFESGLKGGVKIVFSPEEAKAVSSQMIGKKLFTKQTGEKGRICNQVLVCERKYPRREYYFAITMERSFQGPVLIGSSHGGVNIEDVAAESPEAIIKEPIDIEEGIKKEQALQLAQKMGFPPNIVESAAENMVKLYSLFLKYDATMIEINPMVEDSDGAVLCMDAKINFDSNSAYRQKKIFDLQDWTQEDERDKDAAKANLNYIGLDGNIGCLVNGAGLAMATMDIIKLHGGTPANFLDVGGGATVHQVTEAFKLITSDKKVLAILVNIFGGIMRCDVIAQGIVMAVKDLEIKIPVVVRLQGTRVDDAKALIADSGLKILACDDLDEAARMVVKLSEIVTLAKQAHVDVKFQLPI
inactive: [1] -0.029 | [2] 0.07 | [3] 0.113 | [4] -0.017 | [5] -0.044

SPART (UniProt Q8N0X7)
Chain of UniProt Q8N0X7 (Q8N0X7 whole entry, looked up): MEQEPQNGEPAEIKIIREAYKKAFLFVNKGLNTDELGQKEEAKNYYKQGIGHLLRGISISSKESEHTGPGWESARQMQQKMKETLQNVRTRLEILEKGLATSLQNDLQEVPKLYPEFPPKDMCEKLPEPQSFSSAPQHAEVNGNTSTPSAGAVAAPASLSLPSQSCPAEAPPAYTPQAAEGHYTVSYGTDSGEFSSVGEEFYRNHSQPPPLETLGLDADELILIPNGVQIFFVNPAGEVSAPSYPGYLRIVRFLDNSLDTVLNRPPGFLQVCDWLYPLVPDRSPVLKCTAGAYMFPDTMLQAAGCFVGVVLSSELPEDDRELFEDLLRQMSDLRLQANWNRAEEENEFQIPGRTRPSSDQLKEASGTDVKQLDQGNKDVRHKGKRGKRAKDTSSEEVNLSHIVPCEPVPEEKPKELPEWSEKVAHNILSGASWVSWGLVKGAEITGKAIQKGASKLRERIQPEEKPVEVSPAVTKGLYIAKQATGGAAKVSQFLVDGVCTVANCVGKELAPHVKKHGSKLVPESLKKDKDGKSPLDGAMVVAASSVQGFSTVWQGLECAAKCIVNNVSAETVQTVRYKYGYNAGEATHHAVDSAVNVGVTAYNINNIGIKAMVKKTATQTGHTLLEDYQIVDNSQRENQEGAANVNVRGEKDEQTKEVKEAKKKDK
inactive: [1] -0.028 | [2] 0.043 | [3] 0.065 | [4] 0.018 | [5] -0.002

SLC25A38 (UniProt Q96DW6)
inactive: [1] 0.014 | [2] 0.034 | [3] -0.035 | [4] -0.035 | [5] 0.014

TBC1D10B (UniProt Q4KMP7)
inactive: [1] -0.021 | [2] 0.062 | [3] 0.014 | [4] -0.026 | [5] 0.006

TK1 (UniProt K7ERV3)
inactive: [1] 0.038 | [2] 0.091 | [3] 0.083 | [4] 0.029 | [5] 0.015

SP100 isoform 4 (UniProt P23497)
inactive: [1] -0.006 | [2] -0.015 | [3] -0.047 | [4] 0 | [5] 0.024

SREK1 isoform 2 (UniProt Q8WXA9)
Chain of UniProt Q8WXA9 (Q8WXA9 whole entry, looked up): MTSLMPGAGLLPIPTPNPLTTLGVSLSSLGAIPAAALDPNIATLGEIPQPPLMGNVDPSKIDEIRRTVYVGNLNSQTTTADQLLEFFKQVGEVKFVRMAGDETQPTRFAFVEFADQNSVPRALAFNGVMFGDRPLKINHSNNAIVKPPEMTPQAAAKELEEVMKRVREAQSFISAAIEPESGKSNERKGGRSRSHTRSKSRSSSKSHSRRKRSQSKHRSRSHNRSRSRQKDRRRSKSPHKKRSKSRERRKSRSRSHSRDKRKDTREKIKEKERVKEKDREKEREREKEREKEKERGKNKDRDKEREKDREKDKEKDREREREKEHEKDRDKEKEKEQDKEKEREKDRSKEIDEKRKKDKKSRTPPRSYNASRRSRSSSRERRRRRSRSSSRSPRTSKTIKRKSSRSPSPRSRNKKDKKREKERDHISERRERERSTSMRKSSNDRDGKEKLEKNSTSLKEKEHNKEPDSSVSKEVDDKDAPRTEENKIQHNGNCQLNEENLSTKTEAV
inactive: [1] 0.05 | [2] -0.06 | [3] -0.039 | [4] -0.037 | [5] 0.026

STARD3NL (UniProt O95772)
Chain of UniProt O95772 (O95772 whole entry, looked up): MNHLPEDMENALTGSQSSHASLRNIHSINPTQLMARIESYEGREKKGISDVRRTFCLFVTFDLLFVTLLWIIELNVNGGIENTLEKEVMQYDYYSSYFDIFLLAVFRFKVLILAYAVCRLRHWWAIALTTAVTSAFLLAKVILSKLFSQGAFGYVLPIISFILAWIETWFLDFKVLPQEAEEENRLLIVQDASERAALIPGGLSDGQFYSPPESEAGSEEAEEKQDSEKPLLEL
inactive: [1] 0.027 | [2] 0.025 | [3] 0.142 | [4] 0 | [5] 0.039

STARD7 (UniProt Q9NQZ5)
Chain of UniProt Q9NQZ5 (Q9NQZ5 whole entry, looked up): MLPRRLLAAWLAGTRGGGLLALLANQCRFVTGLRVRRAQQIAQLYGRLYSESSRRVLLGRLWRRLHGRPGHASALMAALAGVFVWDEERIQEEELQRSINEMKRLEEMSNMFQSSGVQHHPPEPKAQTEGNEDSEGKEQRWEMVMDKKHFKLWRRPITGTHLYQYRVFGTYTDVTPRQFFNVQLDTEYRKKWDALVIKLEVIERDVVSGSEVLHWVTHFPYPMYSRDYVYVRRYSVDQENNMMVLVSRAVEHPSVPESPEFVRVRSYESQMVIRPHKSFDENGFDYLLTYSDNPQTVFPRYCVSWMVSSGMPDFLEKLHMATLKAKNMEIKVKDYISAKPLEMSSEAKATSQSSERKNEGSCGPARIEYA
inactive: [1] -0.018 | [2] 0.075 | [3] 0.145 | [4] 0.063 | [5] -0.017

SRSF7 (UniProt Q16629)
Chain of UniProt Q16629 (Q16629 whole entry, looked up): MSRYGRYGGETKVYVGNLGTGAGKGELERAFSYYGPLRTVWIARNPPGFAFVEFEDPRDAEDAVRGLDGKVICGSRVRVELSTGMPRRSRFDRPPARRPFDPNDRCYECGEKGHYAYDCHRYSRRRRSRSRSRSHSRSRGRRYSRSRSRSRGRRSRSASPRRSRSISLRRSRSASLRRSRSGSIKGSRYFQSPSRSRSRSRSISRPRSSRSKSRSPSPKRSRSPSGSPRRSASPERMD
inactive: [1] 0.136 | [2] -0.171 | [3] -0.093 | [4] 0.209 | [5] 0.055

SLC30A7 (UniProt Q8NEW0)
Chain of UniProt Q8NEW0 (Q8NEW0 whole entry, looked up): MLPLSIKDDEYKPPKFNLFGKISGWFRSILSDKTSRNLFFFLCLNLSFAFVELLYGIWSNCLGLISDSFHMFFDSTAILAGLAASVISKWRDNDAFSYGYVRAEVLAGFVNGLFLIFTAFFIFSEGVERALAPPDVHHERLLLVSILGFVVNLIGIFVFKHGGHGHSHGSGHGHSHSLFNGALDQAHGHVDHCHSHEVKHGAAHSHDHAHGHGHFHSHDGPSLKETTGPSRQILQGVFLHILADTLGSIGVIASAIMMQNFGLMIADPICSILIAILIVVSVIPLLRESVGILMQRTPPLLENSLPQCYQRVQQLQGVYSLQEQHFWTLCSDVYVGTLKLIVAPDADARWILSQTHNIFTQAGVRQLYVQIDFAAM
inactive: [1] -0.033 | [2] 0.052 | [3] -0.049 | [4] 0.039 | [5] -0.011

TENT5C (UniProt Q5VWP2)
inactive: [1] 0.017 | [2] 0.25 | [3] 0.122 | [4] 0.116 | [5] -0.35

SMAD9 (UniProt O15198)
Chain of UniProt O15198 (O15198 whole entry, looked up): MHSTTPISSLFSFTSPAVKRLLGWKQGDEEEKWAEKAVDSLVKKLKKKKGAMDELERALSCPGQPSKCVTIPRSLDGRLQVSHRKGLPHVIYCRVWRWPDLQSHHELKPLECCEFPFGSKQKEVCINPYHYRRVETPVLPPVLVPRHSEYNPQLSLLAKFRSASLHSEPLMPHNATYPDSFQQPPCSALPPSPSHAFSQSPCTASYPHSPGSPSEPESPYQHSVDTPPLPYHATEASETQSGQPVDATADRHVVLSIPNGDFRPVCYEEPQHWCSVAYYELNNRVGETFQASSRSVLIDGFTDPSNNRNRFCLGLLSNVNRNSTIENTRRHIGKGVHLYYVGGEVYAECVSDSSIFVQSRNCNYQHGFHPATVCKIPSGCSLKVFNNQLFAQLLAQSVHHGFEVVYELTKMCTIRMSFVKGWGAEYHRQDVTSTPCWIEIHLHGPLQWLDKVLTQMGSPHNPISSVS
inactive: [1] -0.104 | [2] 0.094 | [3] -0.001 | [4] 0.076 | [5] -0.054

TJP2 isoform 7 (UniProt Q9UDY2)
Chain of UniProt Q9UDY2 (Q9UDY2 whole entry, looked up): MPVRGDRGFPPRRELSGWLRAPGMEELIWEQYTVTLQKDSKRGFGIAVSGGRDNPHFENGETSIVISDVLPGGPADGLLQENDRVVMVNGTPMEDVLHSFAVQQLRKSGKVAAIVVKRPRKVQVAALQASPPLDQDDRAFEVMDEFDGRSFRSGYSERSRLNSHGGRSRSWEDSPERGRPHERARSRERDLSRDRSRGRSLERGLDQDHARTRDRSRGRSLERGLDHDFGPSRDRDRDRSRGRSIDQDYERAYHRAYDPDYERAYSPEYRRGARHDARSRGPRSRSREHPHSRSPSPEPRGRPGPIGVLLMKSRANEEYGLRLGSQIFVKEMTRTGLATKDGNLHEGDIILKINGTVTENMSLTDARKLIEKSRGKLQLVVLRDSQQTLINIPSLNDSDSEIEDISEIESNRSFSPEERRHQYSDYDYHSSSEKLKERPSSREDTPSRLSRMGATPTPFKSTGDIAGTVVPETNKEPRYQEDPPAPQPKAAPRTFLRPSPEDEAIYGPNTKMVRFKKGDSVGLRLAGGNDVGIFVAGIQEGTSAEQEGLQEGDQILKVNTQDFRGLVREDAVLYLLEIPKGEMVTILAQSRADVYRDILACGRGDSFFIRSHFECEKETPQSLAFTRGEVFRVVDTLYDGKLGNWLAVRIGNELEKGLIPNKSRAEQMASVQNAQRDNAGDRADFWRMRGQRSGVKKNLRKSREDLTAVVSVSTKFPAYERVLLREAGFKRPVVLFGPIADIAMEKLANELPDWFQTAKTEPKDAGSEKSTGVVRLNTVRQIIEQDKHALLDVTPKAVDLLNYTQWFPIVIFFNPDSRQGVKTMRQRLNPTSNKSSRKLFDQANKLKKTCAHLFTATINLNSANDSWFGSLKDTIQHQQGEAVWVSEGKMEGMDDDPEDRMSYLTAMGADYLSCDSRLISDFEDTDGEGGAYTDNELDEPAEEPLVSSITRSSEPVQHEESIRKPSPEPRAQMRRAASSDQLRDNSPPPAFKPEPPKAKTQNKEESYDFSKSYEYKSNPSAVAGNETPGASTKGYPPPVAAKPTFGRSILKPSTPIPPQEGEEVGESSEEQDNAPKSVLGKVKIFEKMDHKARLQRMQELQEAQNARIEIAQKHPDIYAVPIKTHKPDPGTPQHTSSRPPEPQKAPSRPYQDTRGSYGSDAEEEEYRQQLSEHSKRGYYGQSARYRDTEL
inactive: [1] -0.03 | [2] 0.084 | [3] 0.081 | [4] 0.04 | [5] -0.044

STK26 (UniProt Q9P289)
inactive: [1] -0.077 | [2] -0.029 | [3] -0.006 | [4] 0.004 | [5] 0.026
